Measurements from PubChem BioAssay (NCI).
This is part of a sample that, as a whole, favours compounds with a hit. Of some 83,000 tested, about 20% had one in any assay.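 The test compound was applied at a single concentration to cells in 96-well plates for 48 hours, and percent growth was recorded.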 A number with no mark means an inactive call. Activity calls are given as the source filed them. The calls were made as follows: active = growth percent below 10; inactive = the rest.

test system: HL-60(TB) leukemia; test: NCI-60 one-dose screen, 48 h (100 = growth as untreated, 0 = no growth, -100 = all killed); conditions: 10 µM unless noted

| Compound | growth |
| --- | --- |
| O=C1CC(C(F)(F)F)Cc2nc3ccc(Br)cc3cc21 (stereo not given) | 89.8% |
| CCOC(=O)C1=C(c2ccccc2)N=C2SC=C(c3ccc(Cl)cc3)N2C1c1ccc(Cl)cc1 (stereo not given) | 52.6% |
| C#CCOCC1CN(C)C(=O)O1 (stereo not given) | 89.4% |
| CCc1ccc(/C(C#N)=C/C=C/c2ccccc2)cc1 | -1.39% (active) |
| O=C(O)c1ccc2cccnc2c1O | -20.5% (active) |
| CCCCCN1C(=O)CCC1=O | 88.1% |
| CS(=O)(=O)c1nccc(-c2c(-c3ccc(OCCc4ccccc4)cc3)nc3sccn23)n1 | 89.5% |
| O=C1/C=C/[C@@H](O)[C@@H]2C[C@@H](O)C[C@H]2/C=C/CCC[C@H](CCOCc2ccccc2)O1 | 0.107% (active) |
| COC(=O)[C@H](Cc1cn(C)cn1)NC(=O)[C@H](CC(=O)OCc1ccccc1)NC(=O)Nc1cc(C(F)(F)F)cc(C(F)(F)F)c1 | -68.9% [100 µM] (active) |
| COc1ccc(-c2nc(Cl)c3c(C)nn(-c4ccc(F)cc4)c3n2)cc1 | 98.3% |
| COc1cc(N)ccc1Nc1c2ccccc2nc2ccccc12 | 48.2% |
| NC(CCCC(N)C(=O)c1ccccc1)C(=O)O (stereo not given) | 94.3% |
| CCCCCCCCCCCCCC1=NC(C)(C)CN1C(C)C | -66.7% (active) |
| CC(=O)c1cccc(N(C)S(=O)(=O)c2ccc(C)cc2)c1 | 88.8% |
| Cc1ccc2c(c1)c1nc3cc(C)c(C)cc3nc1n2CCN(C)C | 11% |
| O=CN1N=C(c2cccc(Nc3ccnc4cc(Cl)ccc34)c2)CC1c1ccc(Cl)cc1 (stereo not given) | -4.94% (active) |
| O=C(CNc1ncco1)Nc1ccc(S(=O)(=O)c2ccc(NC(=O)CNc3ncco3)cc2)cc1 | 44.8% |
| CCOC(=O)C(C#N)C1CCCCC1 (stereo not given) | 67.5% |
| O=C(Nc1cccc(-n2cc(-c3ccncc3)c(-c3ccc(O)c(Cl)c3)n2)c1)Nc1ccc(Cl)c(C(F)(F)F)c1 | -2.7% (active) |
| COc1cccc(-c2nc3sccn3c2-c2ccnc(NCCCNS(=O)(=O)c3c(Cl)cccc3Cl)c2)c1 | 17.9% |

| Compound | growth |
| --- | --- |
| O=C(CI)NCCNc1cccc2c(S(=O)(=O)O)cccc12 | 105% |
| O=C(O)CCCCCNC(=O)OCc1ccccc1 | 103% |
| COc1cc(C(=O)C(=O)c2cc(OC)c(O)c(OC)c2)cc(OC)c1O | 99.7% |
| O=C(c1ccccc1)C(c1ccccc1)N1CCOCC1 (stereo not given) | 94.4% |
| O=C1C(Cl)=C(Nc2ccc3c(c2NC2=C(Cl)C(=O)c4ccccc4C2=O)C(=O)c2ccccc2C3=O)C(=O)c2ccccc21 | -8.26% (active) |
| CCN(CC)CCSc1c2ccc(Cl)cc2nc2ccc(OC)cc12 | 68.8% |
| CO/C(=C1/NC(=O)C(Cc2ccc(O)c(Br)c2)N(C)C(=O)C(C)NC(=O)CCC/C=C(\C)CCC(C)OC1=O)c1ccccc1 (stereo not given) | -58.6% (active) |
| c1ccc(Cn2cc3c(c2)-c2oncc2CC3)cc1 | 11.5% |
| O=C1C2CC=CCC2C(=O)N1CNc1ccc(Cl)cc1 (stereo not given) | 52.9% |
| O=C(Nc1cccc(Cn2c(=O)[nH]c3ccc(Oc4ncccn4)cc3c2=O)c1)c1cc(Cl)cc(Cl)c1 | 98.5% |
| Cn1ccnc1C(=O)/C=C/c1ccc(CC(=O)Nc2ccc(S(F)(F)(F)(F)F)cc2)cc1 | -11.5% (active) |
| COc1cc(C2C(C(=O)c3cccs3)=C(O)C(=O)N2CCN2CCOCC2)cc(OC)c1OC (stereo not given) | 120% |
| Nc1ccc(Br)cn1 | 75.5% |
| OC(c1ccccc1)c1nnc(SCc2ccccc2)n1Cc1ccccc1 (stereo not given) | 112% |
| C#CC(F)(F)[C@]1(O)CCC2C3CCC4=CC(=O)CCC4=C3[C@@H](c3ccc(N(C)C)cc3)C[C@@]21C (stereo not given in full) | 56% |
| COc1cc(NCCN(CC(C)C)CC(C)C)c2ncc(C)cc2c1 | 88.2% |
| C=C(CNCCO)[C@@H]1CC[C@]2(CO)CC[C@]3(C)[C@H](CC[C@@H]4[C@@]5(C)CCC(N)C(C)(C)[C@@H]5CC[C@]43C)[C@@H]12 (stereo not given in full) | 32.4% |
| CCOC(=O)c1c(/N=C2\SC(=O)/C(=C\C(=O)OC)N2NC)sc2c1CCN(C(=O)OCC)C2 | 108% |
| COc1cc2nccc(Oc3ccc(NC(=O)C4(C(=O)Nc5c(F)cc(F)cc5F)CC4)cc3)c2cc1Oc1ccc(N)cn1 | 38.3% |
| CCCCCCCCCCCCCCCCCC1=NCCN1CS(=O)(=O)O | 24.2% |
